Measured values published in PubChem BioAssay (Tox21).
Records with an inconclusive call do not appear. The source made the active and inactive calls. Unless noted, calls come from the whole dose curve; as a rule, active = well fitted curve in the direction sought with a large enough effect in the repeat runs; inconclusive = weak or mixed curves; inactive = no such curve, though single readings can be large; an effect the other way counts as inactive or inconclusive.

What was measured:
[1] = qHTS assay for small molecules that induce genotoxicity in human embryonic kidney cells expressing luciferase-tagged ATAD5 (AID 651632); note: nearly all actives have a fitted effect of over 15% in size
Procedure, shortened: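 Test compounds were delivered by pin tool onto HEK293T reporter cells (2,000/well) expressing ATAD5 fused to luciferase. After 16 hr at 37C, 5% CO2, Amplite was added for 30 min at room temperature and luminescence was measured.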

[2] = qHTS assay for small molecule agonists of the p53 signaling pathway - cell viability (AID 651633; calls by dose curve;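 note: p53RE-bla HCT reporter cells with a stable beta-lactamase p53 reporter; series mostly up to about 83 µM; nearly all actives have a fitted effect of over 30% in size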)
Procedure, shortened: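 Viability counter-read: CellTiter-Glo luminescence (30 min, room temperature) in the same p53RE-bla plates. These plates had been exposed to compounds for 16 h at 37 C.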

[3] = qHTS assay for small molecules that induce genotoxicity in human embryonic kidney cells expressing luciferase-tagged ATAD5 - cell viability (AID 651634; calls by dose curve; note: nearly all actives have a fitted effect of over 25% in size)
Procedure, shortened: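 Quantitative high-throughput format. HEK293T cells expressing ATAD5 fused to luciferase were plated at 2,000 cells/well and treated 15.5 hr with compound versus DMSO. Viability was determined by fluorescent live-cell protease substrate, 30 min at 37C.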

[4] = qHTS assay for small molecule disruptors of the mitochondrial membrane potential - cell viability (AID 720634; calls by dose curve;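 note: human HepG2 liver cancer cells; series mostly up to about 83 µM; nearly all actives have a fitted effect of over 20% in size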)
Procedure, shortened: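 Same-well counter-screen: following the MMP dye addition, CellTiter-Glo was added to 1 hr compound-treated HepG2 cells and luminescence read after 30 min at room temperature.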

[5] = qHTS assay for small molecule disruptors of the mitochondrial membrane potential (AID 720635)
Procedure, shortened: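 Mitochondrial membrane potential tracked with Mito-MPS dye, red aggregates (ex 540/em 590 nm) against green monomers (ex 490/em 535 nm). Compound treatment 1 hr at 37C, dye 30 min in HepG2.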

[6] = qHTS assay to test for compound auto fluorescence at 535 nm (green) in HepG2 cells (AID 720675)
[7] = qHTS assay to test for compound auto fluorescence at 590 nm (red) in HEK293 cells (AID 720679)
Procedure, shortened: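 Autofluorescence equivalency to Rose Bengal sodium, 540/590nm, in HEK293 cells exposed overnight to 23 nL compound per well.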

[8] = qHTS assay to test for compound auto fluorescence at 535 nm (green) in HEK293 cells (AID 720680)
[9] = qHTS assay to test for compound auto fluorescence at 460 nm (blue) in HEK293 cell free culture (AID 720681)
Procedure, shortened: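 Blue fluorescence (Ex 405/Em 460 nm, triamterene-equivalent) was read immediately after pin transfer of compound or DMSO into medium (DMEM, 10% FBS) without cells.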

[10] = qHTS assay to test for compound auto fluorescence at 535 nm (green) in HEK293 cell free culture (AID 720682)
Procedure, shortened: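 Green-label autofluorescence (485 nm excitation, 535 nm emission) measured on compound added to cell-free culture medium (DMEM, 10% FBS). Output is expressed relative to fluorescein.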

[11] = qHTS assay to test for compound auto fluorescence at 590 nm (red) in HEK293 cell free culture (AID 720683)
Procedure, shortened: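 Red-channel autofluorescence of compounds in culture medium (DMEM, 10% FBS), no cells, measured at 540/590 nm. Rose Bengal sodium is the reference fluorophore for equivalence.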

[12] = qHTS assay to test for compound auto fluorescence at 590 nm (red) in HepG2 cell free culture (AID 720684)
Procedure, shortened: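 Cell-free; medium MEM + 10% FBS; compound or DMSO added by pintool; read Ex 540/Em 590 nm; Rose Bengal sodium as red reference fluorophore.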

[13] = qHTS assay to test for compound auto fluorescence at 460 nm (blue) in HepG2 cell free culture (AID 720685)
Procedure, shortened: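 Cell-free plates of MEM plus 10% FBS received 23 nL compound or DMSO vehicle; blue-channel (405/460 nm) intensity scored against triamterene as reference fluorophore.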

[14] = qHTS assay to test for compound auto fluorescence at 535 nm (green) in HepG2 cell free culture (AID 720686)
[15] = qHTS assay to test for compound auto fluorescence at 460 nm (blue) in HepG2 cells (AID 720687)
Procedure, shortened: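 Blue-channel autofluorescence (Ex/Em 405/460 nm, triamterene-equivalent) was measured after 1 hr compound exposure at 37 C, 5% CO2. Cells were HepG2, plated overnight at 37 C in MEM plus 10% FBS.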

[16] = target: Glucocorticoid receptor (Homo sapiens) (UniProt P04150); assay: qHTS assay to identify small molecule agonists of the glucocorticoid receptor (GR) signaling pathway (AID 720691; active = well fitted activation curve with a large enough effect in the signal ratio in the repeat runs, not every such curve was filed as active; the % refers to the signal ratio)
Procedure, shortened: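 A HeLa cervical cancer line expressing GR and a glucocorticoid response element-driven beta-lactamase gene is treated with compounds for 18 h; LiveBLAzer B/G FRET substrate is then applied and fluorescence read.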

[17] = target: Glucocorticoid receptor (Homo sapiens) (UniProt P04150); assay: qHTS assay to identify small molecule antagonists of the glucocorticoid receptor (GR) signaling pathway (AID 720692; active = well fitted inhibition curve with a large enough effect in the signal ratio in the repeat runs, not every such curve was filed as active; the % refers to the signal ratio)
Procedure, shortened: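 GRE-bla HeLa line, dex-stimulated (5 nM final). Compound exposure 18 h, 37 C. Beta-lactamase FRET read after 2 h RT substrate.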

[18] = qHTS assay to test for compound auto fluorescence at 590 nm (red) in HepG2 cells (AID 720674)
Procedure, shortened: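 We screened compounds on adherent HepG2 cells, incubating them for an hour at 37 C in 5% CO2 before reading emission at 590 nm under 540 nm excitation; values reflect equivalence to Rose Bengal sodium fluorescence.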

[19] = qHTS assay to test for compound auto fluorescence at 460 nm (blue) in HEK293 cells (AID 720678)
Procedure, shortened: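 Auto fluorescence in the blue band was quantified as triamterene equivalency. HEK293 cells were seeded at 2,000/well, dosed after a 4-5 hr attachment, and kept overnight at 37C before the 405/460 nm reading.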
% is set by controls: 0 for no effect and ±100 for the full control effect.

Chain of Glucocorticoid receptor (Homo sapiens) (P04150 whole entry, looked up): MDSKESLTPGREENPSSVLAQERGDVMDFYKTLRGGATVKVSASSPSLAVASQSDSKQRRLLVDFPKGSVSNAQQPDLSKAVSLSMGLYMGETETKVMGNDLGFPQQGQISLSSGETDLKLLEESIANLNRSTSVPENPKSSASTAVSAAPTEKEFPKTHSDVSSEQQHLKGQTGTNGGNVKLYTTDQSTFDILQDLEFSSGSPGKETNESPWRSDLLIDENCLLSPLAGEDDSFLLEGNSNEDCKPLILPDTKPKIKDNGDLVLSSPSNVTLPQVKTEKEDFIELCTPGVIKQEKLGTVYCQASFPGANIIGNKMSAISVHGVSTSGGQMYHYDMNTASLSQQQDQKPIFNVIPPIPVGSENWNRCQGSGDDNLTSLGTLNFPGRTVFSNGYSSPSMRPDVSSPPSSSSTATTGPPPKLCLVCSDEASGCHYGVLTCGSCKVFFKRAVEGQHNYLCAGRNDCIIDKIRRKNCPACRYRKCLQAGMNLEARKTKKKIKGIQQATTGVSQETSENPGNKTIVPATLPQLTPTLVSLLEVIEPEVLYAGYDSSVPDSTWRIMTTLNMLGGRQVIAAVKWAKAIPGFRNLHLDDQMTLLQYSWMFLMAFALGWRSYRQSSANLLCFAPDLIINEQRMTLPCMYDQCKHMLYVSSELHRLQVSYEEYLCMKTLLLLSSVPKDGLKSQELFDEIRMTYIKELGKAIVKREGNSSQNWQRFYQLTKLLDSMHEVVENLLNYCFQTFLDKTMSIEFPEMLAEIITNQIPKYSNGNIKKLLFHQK

CC(=O)NC1CCSC1=O (stereo not given)
inactive: Potency [1] | Potency [2] | Potency [3] | Potency [4] | Potency [5] | outcome [6] | outcome [7] | outcome [8] | outcome [9] | outcome [10] | outcome [11] | outcome [12] | outcome [13] | outcome [14] | outcome [15] | outcome [16] | Potency [17]

CNP(=O)(OC)Oc1ccc(C(C)(C)C)cc1Cl (stereo not given)
inactive: Potency [1] | Potency [2] | Potency [3] | Potency [4] | outcome [18] | outcome [6] | outcome [19] | outcome [7] | outcome [8] | outcome [9] | outcome [11] | outcome [12] | outcome [13] | outcome [14] | outcome [15] | outcome [16]

Clc1ccc(C(OCCN2CCCCC2)c2ccccc2)cc1 (stereo not given)
inactive: Potency [1] | Potency [2] | Potency [3] | Potency [4] | fluorescence, relative to Rose Bengal [18] -0.716% [at 18.6 µM] | fluorescence, % of fluorescein control [6] -0.0264% [at 18.6 µM] | fluorescence, % of triamterene [19] 0.0368% [at 18.6 µM] | fluorescence, % of fluorescent control [7] 0.965% [at 18.6 µM] | fluorescence, % of fluorescein [8] -0.14% [at 18.6 µM] | fluorescence, % of fluorescent control [9] -0.141% [at 18.6 µM] | activity change [10] -0.263% [at 18.6 µM] | fluorescence, % of fluorescent control [11] 0.321% [at 18.6 µM] | fluorescence, % of Rose Bengal [12] 0.0745% [at 18.6 µM] | fluorescence, % of fluorescent control [13] 0.0001% [at 18.6 µM] | fluorescence, % of fluorescein control [14] -0.0362% [at 18.6 µM] | fluorescence, % of fluorescent control [15] 0.1% [at 18.6 µM] | outcome [16] | Potency [17]

CCCC(=O)Cl
inactive: Potency [1] | Potency [2] | Potency [3] | Potency [4] | Potency [5] | outcome [18] | outcome [6] | outcome [7] | outcome [8] | outcome [9] | outcome [10] | outcome [11] | outcome [12] | outcome [13] | outcome [14] | outcome [15] | outcome [16] | Potency [17]

OCCCBr
inactive: Potency [1] | Potency [2] | Potency [3] | Potency [4] | outcome [18] | outcome [6] | outcome [19] | outcome [7] | outcome [8] | outcome [9] | outcome [10] | outcome [11] | outcome [12] | outcome [13] | outcome [14] | outcome [15] | outcome [16] | Potency [17]

C=CC(=O)OCCCCO
inactive: Potency [1] | Potency [2] | Potency [3] | Potency [4] | outcome [18] | outcome [6] | outcome [19] | outcome [7] | outcome [8] | outcome [9] | outcome [10] | outcome [11] | outcome [12] | outcome [13] | outcome [14] | outcome [15] | outcome [16]

NC(=O)CI
inactive: Potency [1] | Potency [2] | Potency [3] | Potency [4] | outcome [18] | outcome [6] | outcome [19] | outcome [7] | outcome [8] | outcome [9] | outcome [10] | outcome [11] | outcome [12] | outcome [13] | outcome [14] | outcome [15]

Clc1cc(Cl)c(Cl)c(Cl)c1
inactive: Potency [1] | Potency [2] | Potency [3] | Potency [4] | Potency [5] | outcome [6] | outcome [19] | outcome [7] | outcome [8] | outcome [9] | outcome [11] | outcome [12] | outcome [13] | outcome [14] | outcome [15] | outcome [16]

CC(C)(OO)c1ccccc1
inactive: Potency [1] | Potency [2] | Potency [3] | Potency [4] | outcome [18] | outcome [6] | outcome [19] | outcome [7] | outcome [8] | outcome [9] | outcome [10] | outcome [11] | outcome [12] | outcome [13] | outcome [14] | outcome [15] | outcome [16]

CC(=O)[C@H]1CC[C@H]2[C@@H]3CC[C@H]4C[C@](C)(O)CC[C@]4(C)[C@H]3CC[C@]12C
inactive: Potency [1] | Potency [2] | Potency [3] | Potency [4] | Potency [5] | outcome [6] | outcome [7] | outcome [8] | outcome [10] | outcome [11] | outcome [12] | outcome [13] | outcome [14] | outcome [15] | outcome [16] | Potency [17]

O=C1NCN(c2ccccc2)C12CCN(CCCOc1ccc(F)cc1)CC2
inactive: Potency [1] | Potency [2] | Potency [3] | Potency [4] | outcome [18] | outcome [6] | outcome [19] | outcome [7] | outcome [8] | outcome [9] | outcome [11] | outcome [12] | outcome [13] | outcome [14] | outcome [15] | outcome [16]

CC(C)N(CCC(C(N)=O)(c1ccccc1)c1ccccn1)C(C)C (stereo not given)
inactive: Potency [1] | Potency [2] | Potency [3] | Potency [4] | Potency [5] | outcome [18] | outcome [6] | outcome [19] | outcome [7] | outcome [8] | outcome [11] | outcome [12] | outcome [13] | outcome [14] | outcome [15]
